Shown is part of a subset that was picked to be rich in hits.
RBX1-CUL1 inh: inhibitors of human ROC1-CUL1 ubiquitin ligase activity; in vitro K48 di-Ub FRET, acceptor:donor ratio, 45 min; actives 0.6% (n = 140,000); inhibition, % at 10 µM; P62877+Q13616; in the data active = inhibition above about 25%
Target sequence (P62877 whole entry, looked up): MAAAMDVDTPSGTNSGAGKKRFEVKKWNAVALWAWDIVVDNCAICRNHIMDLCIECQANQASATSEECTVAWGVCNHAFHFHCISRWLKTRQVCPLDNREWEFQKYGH
Target sequence (Q13616 whole entry, looked up): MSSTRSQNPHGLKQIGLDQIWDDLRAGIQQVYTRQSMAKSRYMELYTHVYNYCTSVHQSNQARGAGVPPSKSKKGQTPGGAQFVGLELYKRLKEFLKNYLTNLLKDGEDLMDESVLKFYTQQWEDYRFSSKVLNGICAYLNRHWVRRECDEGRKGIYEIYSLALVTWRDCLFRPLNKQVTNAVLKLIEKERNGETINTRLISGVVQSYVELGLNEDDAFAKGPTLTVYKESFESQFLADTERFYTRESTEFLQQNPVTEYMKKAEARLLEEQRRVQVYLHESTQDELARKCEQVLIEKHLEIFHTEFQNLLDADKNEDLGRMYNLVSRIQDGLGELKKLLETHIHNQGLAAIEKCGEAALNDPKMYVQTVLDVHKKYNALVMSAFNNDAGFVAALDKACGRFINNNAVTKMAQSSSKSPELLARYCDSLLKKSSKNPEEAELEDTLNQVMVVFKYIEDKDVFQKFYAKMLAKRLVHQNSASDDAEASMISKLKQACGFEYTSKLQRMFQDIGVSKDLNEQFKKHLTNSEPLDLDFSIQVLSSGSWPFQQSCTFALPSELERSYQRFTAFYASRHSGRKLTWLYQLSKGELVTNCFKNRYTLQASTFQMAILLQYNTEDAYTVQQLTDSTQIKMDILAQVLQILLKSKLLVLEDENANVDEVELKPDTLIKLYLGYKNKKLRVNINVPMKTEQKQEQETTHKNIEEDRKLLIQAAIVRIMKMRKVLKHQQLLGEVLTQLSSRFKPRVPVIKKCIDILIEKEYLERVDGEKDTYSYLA
Active calls of the source: *.

Cc1oc(-c2ccc(NC(=O)Cc3ccccc3)cc2)nc1CNC(=O)CCC(C)C was read as RBX1-CUL1 inh -1.
O=C1CC(=O)c2sc3nc(-c4ccccc4)ccc3c2N1 was read as RBX1-CUL1 inh 1.
`CC(C)CCNC(=O)/C=C/c1ccc(Cl)c(Cl)c1` gave RBX1-CUL1 inh -3.
Screening Cc1cccc(Nc2nc(N3CCCCC3)ncc2F)c1C returned RBX1-CUL1 inh -1.
CC(=O)C1=NC(=O)c2ccccc2C1O (stereo not given) was read as RBX1-CUL1 inh 53*.
`C=CCSc1nnc2c(n1)OC(c1sccc1C)N(C(C)=O)c1ccccc1-2` (stereo not given) gave RBX1-CUL1 inh 2.
For CCOc1ccc(N2C(=O)CSC2c2ccc3cc(C)ccc3n2)cc1 (stereo not given) the results were RBX1-CUL1 inh 11.
`O=C(Nc1ccnn1C1CCN(C2CSCCSC2)CC1)C1CC1` gave RBX1-CUL1 inh 1.
`O=C1NC(=S)S/C1=C/c1c(Cl)cc(Cl)c(O)c1Cl` gave RBX1-CUL1 inh 28*.
For Cc1ccc(-n2c(SCC(=O)N/N=C/c3cccnc3)nnc2-c2ccccc2)cc1 the results were RBX1-CUL1 inh -3.
`CCC1CN(C(=O)CCc2ccccc2OC)Cc2ccc(Cl)cc2O1` (stereo not given) gave RBX1-CUL1 inh -5.
Screening O=C(c1ccc(Cl)s1)N1CCN(Cc2ccc(F)cc2)CC1 returned RBX1-CUL1 inh 9.
For O=C1NC(=S)N(c2cccc(F)c2)C(=O)/C1=C/c1ccc(Sc2ccc(Cl)cc2)o1 the results were RBX1-CUL1 inh 0.
For COc1ccc(Br)cc1CNC(Cc1ccccc1)c1ccccc1 (stereo not given) the results were RBX1-CUL1 inh 11.
Screening CCc1cccc2c(/C=C3/C(=O)NC(=S)N(CC)C3=O)cn(CCOc3ccccc3Cl)c12 returned RBX1-CUL1 inh -2.
Screening COC(=O)C1C(=N)OC2=C(C(=O)CCC2)C1c1cccc(Br)c1 (stereo not given) returned RBX1-CUL1 inh 106*.
`CCOC(=O)c1ccc(N2NC(=O)/C(=C/c3ccc(OC(=O)c4cccs4)c(OC)c3)C2=O)cc1` gave RBX1-CUL1 inh 24.
For Cc1scc(C(=O)NCC2CCCO2)c1-c1ccccc1 (stereo not given) the results were RBX1-CUL1 inh -4.
For O=C(c1ccc(COCC(F)(F)F)cc1)N1N=C(C(F)F)CC1(O)C(F)F (stereo not given) the results were RBX1-CUL1 inh -8.
Screening N[n+]1cnn(CC(=O)c2ccc([N+](=O)[O-])cc2)c1 returned RBX1-CUL1 inh -3.
Screening Cc1cccc(CS(=O)(=O)Nc2ccccc2C(N)=O)c1 returned RBX1-CUL1 inh -9.
For Cc1csc(NC(=O)CSc2nc(-c3cccs3)ccc2C#N)n1 the results were RBX1-CUL1 inh 1.
For C=CCOc1cccc(C2Nc3ccccc3-c3nnc(SC)nc3O2)c1 (stereo not given) the results were RBX1-CUL1 inh 8.
`Cc1nc(-c2ccccc2)sc1-c1csc(Nc2nc(-c3ccccc3)cs2)n1` gave RBX1-CUL1 inh -4.
For CCc1ccc(/C=C2\C(=O)NN(c3ccc(I)cc3)C2=O)cc1 the results were RBX1-CUL1 inh 17.
N#C/C(=C\c1ccc(F)cc1)S(=O)(=O)c1ccccc1 was read as RBX1-CUL1 inh 9.
For Cc1ccc(N2C(=O)/C(=C/c3cccn3-c3cccc(C(=O)O)c3)C(=O)NC2=S)c(C)c1 the results were RBX1-CUL1 inh 97*.
`Cc1ccc(CNC(=O)N2CCN(c3ccccc3)CC2)cc1` gave RBX1-CUL1 inh 5.
Screening N=c1c(C(N)=O)cc2c(=O)n3ccccc3nc2n1Cc1cccnc1 returned RBX1-CUL1 inh -1.
`COc1cc(/C=C2\C(=O)NN(c3ccccc3)C2=O)cc(Cl)c1OCCCOc1ccc(Cl)cc1` gave RBX1-CUL1 inh 12.
`CC1=NN(c2cccc(S(=O)(=O)O)c2)C(=O)C1` gave RBX1-CUL1 inh 7.
S=c1[nH]nc(-c2ccccc2)n1-c1ccc(Cl)cc1 was read as RBX1-CUL1 inh 0.
C#Cc1ccc(CNC(C)c2cnc(-c3ccncc3)nc2C)cc1 (stereo not given) was read as RBX1-CUL1 inh 1.
`CC[C@H](C)[C@H](NC1CCN(c2ccc(C(=O)N3CCN(CC)CC3)cc2)CC1)C(=O)OC` gave RBX1-CUL1 inh 1.
COc1ccc(OCC(=O)Nc2cccc(-c3nc4ccccc4c(=O)o3)c2)cc1 was read as RBX1-CUL1 inh 5.
For CC(C)(C)c1ccc(C(=O)NNC(=O)CCCCC(=O)NNC(=O)c2ccc(C(C)(C)C)cc2)cc1 the results were RBX1-CUL1 inh -4.
CCC(=O)n1nc(C)cc1-c1ccccc1 was read as RBX1-CUL1 inh -12.
For N#CC(C=Nc1ccccc1)c1nc(-c2cc3cc(Br)ccc3oc2=O)cs1 (stereo not given) the results were RBX1-CUL1 inh -6.
For CCSc1nnc(NC(=O)C(C(F)(F)F)C(F)(F)F)s1 the results were RBX1-CUL1 inh 32*.
`COc1cccc(C2CC(=O)N=C(SCc3ccccc3)C2C#N)c1` (stereo not given) gave RBX1-CUL1 inh 0.
Screening O=C(Oc1ccccc1)c1ccccc1OC(=O)C1CCCCC1 returned RBX1-CUL1 inh 7.
Screening Cc1cc(C)n(/N=C/c2cc([N+](=O)[O-])ccc2Cl)c(=O)c1 returned RBX1-CUL1 inh 4.
`CN(C)c1cc(N/N=C/c2ccc(-c3ccc(C(=O)O)cc3)o2)nc(N(C)C)n1` gave RBX1-CUL1 inh 62*.
CCOc1cc(/C=C2\C(=O)NN(c3ccccc3)C2=O)cc(Cl)c1OCCOc1ccc(C)cc1C was read as RBX1-CUL1 inh 14.
Screening CNC(=S)Nc1ccc(C)cc1 returned RBX1-CUL1 inh 4.
`CCOc1c(Cl)cc(CNc2ccc(N3CCCC3)cc2)cc1OC` gave RBX1-CUL1 inh 68*.
Screening O=C1NN(c2ccc(Cl)c(Cl)c2)C(=O)/C1=C/c1ccc(Br)cc1 returned RBX1-CUL1 inh 57*.
COc1ccccc1NC(=O)c1c(NCc2ccc(C)o2)sc2c1CCCCC2 was read as RBX1-CUL1 inh 24.
Screening CCNC(=O)N1CCc2c([nH]c3ccccc23)C12C(=O)N(C)c1ccccc12 (stereo not given) returned RBX1-CUL1 inh 7.
Screening CCOC(=O)C1=C(C)N=c2s/c(=C\c3ccc(Cl)cc3)c(=O)n2C1c1ccc(C(C)C)cc1 (stereo not given) returned RBX1-CUL1 inh 5.
`COc1ccc(C(=O)Oc2c(Sc3ccc(C)cc3)c(C)nn2C(C)(C)C)cc1OC` gave RBX1-CUL1 inh -8.
For Cc1ccc(S(=O)(=O)N2CCc3cc(C(=O)N4CCOCC4)ccc32)cc1 the results were RBX1-CUL1 inh 6.
CCN1C(=O)C(O)(CC(=O)c2ccc3c(c2)CCCC3)c2ccccc21 (stereo not given) was read as RBX1-CUL1 inh 11.
Screening Cc1ccc(/C=C2/C(=O)NN(c3cccc(C(F)(F)F)c3)C2=O)o1 returned RBX1-CUL1 inh 9.
`COc1cccc(C=C2C(=O)c3ccccc3C2=O)c1OC(C)C` gave RBX1-CUL1 inh -8.
`Cc1cc(C(F)(F)F)nc(SCC(=O)Nc2sc3c(c2C#N)CCC3)c1C#N` gave RBX1-CUL1 inh -8.
COc1cc(/C=C/C(=O)c2ccc(O)cc2)ccc1OCc1ccccc1 was read as RBX1-CUL1 inh -5.
For N#Cc1ccccc1CN1C(=O)S/C(=C/c2ccc(-c3ccc(Cl)c(C(=O)O)c3)o2)C1=O the results were RBX1-CUL1 inh 42*.
For Cn1c2cccc3cccc(c32)[n+]2nc3c(cc12)c1cccc2cccc3c21 the results were RBX1-CUL1 inh 95*.
O=C(Oc1ccc(S(=O)(=O)O)cc1C(=O)O)c1ccc(=O)oc1 was read as RBX1-CUL1 inh 5.

Screening data (PubChem BioAssay)
